# SNCA viab count: GF-AFC viability counterscreen for inhibitors of alpha-synuclein gene (SNCA) expression; AID 1671193, 2021; actives 0.12% (n = 150,000); HEK-293-SNCA-luc viability, GF-AFC fluorescence, 24 h; Potency, µM (titrated, usually from 57.1 µM), most hits filed as cytotoxic; further: nearly all actives have a fitted effect of over 30% in size
#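 Cytotoxicity counterscreen: after 24 h compound treatment of genome-edited SNCA-luciferase HEK-293 cells, live-cell protease substrate GF-AFC read by fluorescence after 30 min; activity scaled between DMSO (0%) and medium-only (-100%), curves Hill-fitted.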
# HEK cytotox: Cytotoxic Profiling in HEK 293 Cell Line of Diverse Libraries Using Quantitative High-Throughput Screening; HEK 293 viability, ATP luminescence (CellTiter-Glo), 48-72 h; Potency, µM (highest dose often 115 µM), usual class: inhibitors; actives 6.6% (n = 94,000); further: nearly all actives have a fitted effect of over 60% in size
#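 Read-out: CellTiter-Glo ATP luminescence. Cells: HEK 293, 250 cells/well. Exposure: 48 or 72 hr, 37 degree Celsius.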
# NPR1 antag: Natriuretic polypeptide receptor (hNpr1) antagonism - Primary qHTS; HEK293 hNpr1 GloSensor cGMP, ANP-stimulated luminescence; Potency, µM (highest dose often 46.3 µM), hits mostly inhibitors; actives 1.6% (n = 76,000); Atrial natriuretic peptide receptor 1 (Homo sapiens), P16066; calls by dose curve; further: nearly all actives have a fitted effect of over 60% in size
# Target sequence (P16066 whole entry, looked up): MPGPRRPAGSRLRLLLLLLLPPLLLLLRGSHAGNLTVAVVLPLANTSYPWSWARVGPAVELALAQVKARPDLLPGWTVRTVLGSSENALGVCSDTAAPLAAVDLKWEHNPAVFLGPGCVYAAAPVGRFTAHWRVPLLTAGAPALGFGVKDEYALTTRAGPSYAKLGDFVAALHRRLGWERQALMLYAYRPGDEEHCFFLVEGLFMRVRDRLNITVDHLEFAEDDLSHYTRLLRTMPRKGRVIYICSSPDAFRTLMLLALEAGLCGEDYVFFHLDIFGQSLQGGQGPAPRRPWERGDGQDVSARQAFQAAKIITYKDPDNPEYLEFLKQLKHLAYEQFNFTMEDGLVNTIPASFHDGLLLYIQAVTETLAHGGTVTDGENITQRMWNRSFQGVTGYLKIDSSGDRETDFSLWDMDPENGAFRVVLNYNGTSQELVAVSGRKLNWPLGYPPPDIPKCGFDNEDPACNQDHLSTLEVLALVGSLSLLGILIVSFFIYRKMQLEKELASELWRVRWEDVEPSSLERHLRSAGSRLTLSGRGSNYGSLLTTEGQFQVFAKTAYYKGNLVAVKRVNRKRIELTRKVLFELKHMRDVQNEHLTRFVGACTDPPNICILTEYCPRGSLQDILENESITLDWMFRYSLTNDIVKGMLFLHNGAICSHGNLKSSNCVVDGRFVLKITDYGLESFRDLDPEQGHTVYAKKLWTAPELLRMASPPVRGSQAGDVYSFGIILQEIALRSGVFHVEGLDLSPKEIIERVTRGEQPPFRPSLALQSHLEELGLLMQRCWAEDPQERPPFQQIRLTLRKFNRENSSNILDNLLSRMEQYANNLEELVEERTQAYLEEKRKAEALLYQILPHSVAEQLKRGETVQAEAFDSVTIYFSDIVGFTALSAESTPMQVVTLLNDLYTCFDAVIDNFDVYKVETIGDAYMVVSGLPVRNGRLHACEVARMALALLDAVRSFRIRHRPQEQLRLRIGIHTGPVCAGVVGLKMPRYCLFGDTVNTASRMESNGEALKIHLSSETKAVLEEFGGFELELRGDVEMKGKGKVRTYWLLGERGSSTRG
#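 Compound pre-incubated 30 min at room temperature on GloSensor-loaded HEK293 cells stably carrying hNpr1 and the pGS-40F cGMP biosensor. Stimulation uses hNppA at 0.1 nM final; luminescence is taken at baseline and 20 min post-agonist.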
# FLuc inh-1: Firefly luciferase inhibition profiling of diverse chemical library using quantitative high-throughput screening. AID 1347043, 2019. purified P. pyralis luciferase, luminescence, biochemical. actives 2.5% (n = 76,000). Potency, µM (doses to about 115 µM), usual class: inhibitors; further: nearly all actives have a fitted effect of over 65% in size
#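 Purified 10nM P. pyralis luciferase with 10uM D-luciferin and 10uM ATP in 50mM Tris acetate pH 7.5, 10mM Mg acetate, 0.01% Tween-20, 0.05% BSA. qHTS titration; luminescence read by CCD imager.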
# SNCA expr inhib: Primary qHTS assay for inhibitors of alpha-synuclein gene (SNCA) expression | HEK-293 SNCA-luciferase knock-in, luminescence, 24 h | Potency, µM (series often up to 57.2 µM), actives largely listed as inhibitors | actives 0.17% (n = 140,000) | AID 1671194, 2021; further: nearly all actives have a fitted effect of over 45% in size
# 3T3 cytotox: Cytotoxic Profiling in NIH 3T3 Cell Line of Diverse Libraries Using Quantitative High-Throughput Screening; NIH 3T3 viability, CellTiter-Glo ATP luminescence, 48-72 h; AID 1345082, 2018; actives 4.3% (n = 94,000); Potency, µM (titrated, usually from 96.7 µM), most hits filed as inhibitors; further: nearly all actives have a fitted effect of over 55% in size
#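 Cytotoxicity is measured as loss of cellular ATP: NIH 3T3 cells (400/well) are exposed to compound for 48 or 72 hr at 37 °C, then CellTiter-Glo luminescence is imaged after 10 min at room temperature.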
# FLuc SDR no ATP: Firefly luciferase (FLuc-C-HiBiT) SDR gain of signal screen - without ATP | shares compounds with FLuc inh-1 | Purified FLuc-C-HiBiT, Nano-Glo HiBiT luminescence, no ATP | Potency, µM (doses to about 32.7 µM), usual class: activators | actives 7.8% (n = 1,300); further: nearly all actives have a fitted effect of over 55% in size
# FLuc SDR ATP: Firefly luciferase (FLuc-C-HiBiT) SDR gain of signal screen - plus ATP; shares compounds with FLuc inh-1; purified FLuc-C-HiBiT + ATP, HiBiT complementation luminescence; Potency, µM (highest dose often 32.7 µM), usual class: activators; actives 8.7% (n = 1,300); AID 1963319, 2024;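 further: signal reports ligand binding via conformational change of the enzyme rather than luciferase catalysis; nearly all actives have a fitted effect of over 55% in size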
# FLuc inh-2: Firefly luciferase (FLuc-C-HiBiT) enzymatic inhibition screen - Functional assay. shares compounds with FLuc inh-1. purified FLuc-C-HiBiT enzyme, luciferin luminescence. Potency, µM (highest dose often 32.7 µM), actives largely listed as inhibitors. actives 42% (n = 1,300); further: nearly all actives have a fitted effect of over 70% in size
# Hits are given with their value; n = inactive; u = inconclusive; x = no result shown; [ ] = remark or other dose. The list is not random: actives were taken first. Their share in the collection is about 7.4%. Unless noted, the call rests on the fitted dose curve; in most records, active means well fitted curve in the direction sought with a large enough effect; inconclusive means small, poorly fitted or top-dose-only effect, or another doubt; inactive means no such curve, though single readings can be large; an effect the other way counts as inactive or inconclusive.
SMILES,SNCA viab count,HEK cytotox,NPR1 antag,FLuc inh-1,SNCA expr inhib,3T3 cytotox,FLuc SDR no ATP,FLuc SDR ATP,FLuc inh-2
CNC(=O)c1cc(C2CC2)nc2onc(C3CCCN3C(=O)c3ccc(F)cc3)c12 (stereo not given),x,n,x,x,x,n,x,x,x
Cc1ccc(-c2noc([C@@H]3C[C@@H](O)CN3Cc3cccc(OC(F)(F)F)c3)n2)cc1F,n,u,n,n,n,u,x,x,x
O=C(NCCc1ccccc1)C1CCN(C(=O)c2ncn3c2COC(c2ccccc2)C3)CC1 (stereo not given),n,n,n,3.2µM,n,n,n,u,2.5µM
O=C(c1cccc(Cl)c1)N1CCN(C(=O)c2nc3cccnc3n(C3CC3)c2=O)CC1,n,n,x,x,n,n,x,x,x
COc1cccc(C(=O)Nc2cccc(OCc3cc(=O)n4c5c(sc4n3)CCCC5)c2)c1,n,x,x,x,n,x,n,n,u
O=C(COc1ccccc1)NC1CCN(c2cc(-c3ccccc3)[nH]n2)CC1,n,u,n,n,n,u,x,x,x
CCCCN(C)S(=O)(=O)c1ccc(C(=O)Nc2ccc(-c3nc4ccc(C)cc4s3)cc2)cc1,n,x,x,x,n,x,n,n,n
COc1cccc(-c2cn3cc(C(=O)NCc4ccc(F)cc4)nc3s2)c1,n,u,x,x,n,u,x,x,x
O=C(CNC(=O)c1cccc(-c2ccc(C(F)(F)F)cc2)c1)NCC1CC1,n[12.5 µM],u,x,x,n,u,x,x,x
O=C(NCCC1CCN(C(=O)Nc2cc(F)cc(F)c2)CC1)c1ccc(F)cc1,n,u,n,14µM,n,u,n,n,n
O=C1NCCCCCCN(C(=O)Nc2ccc3c(c2)OCCO3)[C@H]2CCCC[C@@H]12,u,n,u,4.47µM,n,n,n,u,8.81µM
Cc1cccc(-c2nc3ccc(C(=O)NC4CCCCC4)cc3o2)n1,n,n,x,x,n,n,x,x,x
COc1ccc(-c2ccccc2C(=O)N2CCC(NC(=O)C(C)(C)C)CC2)nn1,x,n,x,x,x,n,x,x,x
COc1cccc(-c2noc(-c3ccc(N4CCCC(CO)C4)nc3)n2)c1OC (stereo not given),n,u,n,1.8µM,n,u,u,u,2.8µM
O=C(NCCc1cnc[nH]1)c1ccc2nc(-c3ccc(F)cc3)cn2c1,n,u,n,10µM,n,u,n,n,u
O=C(Nc1cc(-c2nc3cc(Cl)ccc3o2)ccc1Cl)c1cc2ccccc2o1,n,x,x,x,n,x,x,x,x
COc1ccc(C(=O)NC2CCN(c3cc(-c4ccc(Cl)cc4)[nH]n3)C2)cc1OC (stereo not given),n,u,n,n,n,u,x,x,x
CC(C)(C)C1CN(Cc2ccccc2)C(=O)c2cccnc2O1 (stereo not given),x,u,x,x,x,n,x,x,x
COc1cccc(C(=O)Nc2ccccc2-c2nc3ccccc3s2)c1,n,x,x,x,u,x,n,n,n
OC1CCCN(c2ccc(-c3nc(-c4cccc(C(F)(F)F)c4)no3)cn2)C1 (stereo not given),n,u,10µM,1.6µM,n,u,n,n,u
CCOC(=O)[C@H]1C[C@]2(CCCCN(CCOC)C2=O)N(C(=O)COc2ccccc2)[C@H]1c1ccco1,x,u,x,x,x,n,x,x,x
CC(C)NC(=O)c1ccc2oc(-c3ccccn3)nc2c1,n,u,x,x,n,n,x,x,x

# High-throughput results deposited in PubChem by National Center for Advancing Translational Sciences (NCATS).
